“And” between values parts separate entries of the source, which are not always exact repeats. Equal values may be shown once. The campaign covered roughly 5,500 compounds. About 2,000 (36%) were called active. About 18% were inconclusive and are not listed. The list shows a part of the results. A number with no mark means an inactive call. Cut-off read from the data, not from the text of the source: active = normalized growth mostly below about 0.91 (no sharp cut-off); inconclusive = no clear call, values can overlap the other calls; inactive = mostly above about 0.92.
Assay: chemical genetic growth profiling, strain panel (AID 1159580);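 note: tested at 20 µM; growth read once vehicle control cultures reached saturation at 30 °C; 1 = growth at the plate median or of vehicle wells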
Details: S. cerevisiae deletion strains, growth OD

**Q.** For `CC1CC[C@@]2(OC1)O[C@H]1CC3C4CC[C@@H]5C[C@@H](O)CC[C@]5(C)C4CC[C@]3(C)[C@H]1[C@@H]2C` (stereo partly specified), which normalized growth (locus YAL013W, strain DEP1, stronger effect = lower value) is on record?
**A.** The normalized growth was 1.03.

**Q.** What about the normalized growth (locus YAL021C, strain ccr4, stronger effect = lower value) of the same compound?
**A.** Its normalized growth is 1.05.

**Q.** And the normalized growth (locus YAL026C, strain drs2, stronger effect = lower value)?
**A.** Its normalized growth is 1.02.

**Q.** What about the normalized growth (locus YAL030W, strain snc1, stronger effect = lower value) of the same compound?
**A.** Its normalized growth is 1.03.

**Q.** And the normalized growth (locus YBL061C, strain skt5, stronger effect = lower value)?
**A.** The normalized growth was 1.02.

**Q.** What about the normalized growth (locus YBR009C, strain hhf1, stronger effect = lower value) of the same compound?
**A.** Its normalized growth is 1.01.

**Q.** What about the normalized growth (locus YBR021W, strain FUR4, stronger effect = lower value) of the same compound?
**A.** The normalized growth was 1.02.

**Q.** And the normalized growth (locus YBR023C, strain chs3, stronger effect = lower value)?
**A.** The normalized growth was 1.05.

**Q.** And the normalized growth (locus YBR171W, strain sec66, stronger effect = lower value)?
**A.** Its normalized growth is 1.04.

**Q.** What about the normalized growth (locus YBR229C, strain ROT2, stronger effect = lower value) of the same compound?
**A.** Its normalized growth is 1.01.

**Q.** What about the normalized growth (locus YBR231C, strain swc5, stronger effect = lower value) of the same compound?
**A.** Its normalized growth is 1.02.

**Q.** And the normalized growth (locus YBR279W, strain paf1, stronger effect = lower value)?
**A.** Its normalized growth is 1.02.

**Q.** And the normalized growth (locus YCL011C, strain gbp2, stronger effect = lower value)?
**A.** The normalized growth was 1.06.

**Q.** And the normalized growth (locus YCL016C, strain dcc1, stronger effect = lower value)?
**A.** The normalized growth was 1.02.

**Q.** What about the normalized growth (locus YCL029C, strain bik1, stronger effect = lower value) of the same compound?
**A.** Its normalized growth is 1.01.

**Q.** What about the normalized growth (locus YCL061C, strain MRC1, stronger effect = lower value) of the same compound?
**A.** The normalized growth was 1.02.

**Q.** What about the normalized growth (locus YCL069W, strain vba3, stronger effect = lower value) of the same compound?
**A.** Its normalized growth is 1.05.

**Q.** What about the normalized growth (locus YCR088W, strain abp1, stronger effect = lower value) of the same compound?
**A.** Its normalized growth is 1.03.

**Q.** What about the normalized growth (locus YDL005C, strain med2, stronger effect = lower value) of the same compound?
**A.** The normalized growth was 1.03.

**Q.** And the normalized growth (locus YDL035C, strain GPR1, stronger effect = lower value)?
**A.** Its normalized growth is 1.07.

**Q.** What about the normalized growth (locus YDL040C, strain nat1, stronger effect = lower value) of the same compound?
**A.** The normalized growth was 1.02.

**Q.** What about the normalized growth (locus YDL074C, strain BRE1, stronger effect = lower value) of the same compound?
**A.** Its normalized growth is 1.11.

**Q.** What about the normalized growth (locus YDL101C, strain DUN1, stronger effect = lower value) of the same compound?
**A.** Its normalized growth is 1.02.

**Q.** And the normalized growth (locus YDL134C, strain PPH21, stronger effect = lower value)?
**A.** The normalized growth was 1.03.

**Q.** And the normalized growth (locus YDL185W, strain tfp1, stronger effect = lower value)?
**A.** The normalized growth was 1.

**Q.** And the normalized growth (locus YDL192W, strain arf1, stronger effect = lower value)?
**A.** Its normalized growth is 1.01.

**Q.** And the normalized growth (locus YDR001C, strain nth1, stronger effect = lower value)?
**A.** The normalized growth was 1.05.

**Q.** What about the normalized growth (locus YDR069C, strain doa4, stronger effect = lower value) of the same compound?
**A.** Its normalized growth is 1.06.

**Q.** What about the normalized growth (locus YDR101C, strain arx1, stronger effect = lower value) of the same compound?
**A.** Its normalized growth is 1.01.

**Q.** And the normalized growth (locus YDR137W, strain rgp1, stronger effect = lower value)?
**A.** Its normalized growth is 0.984.

**Q.** What about the normalized growth (locus YDR150W, strain NUM1, stronger effect = lower value) of the same compound?
**A.** The normalized growth was 1.03.

**Q.** What about the normalized growth (locus YDR159W, strain sac3, stronger effect = lower value) of the same compound?
**A.** The normalized growth was 1.01.

**Q.** And the normalized growth (locus YDR162C, strain NBP2, stronger effect = lower value)?
**A.** The normalized growth was 1.04.

**Q.** And the normalized growth (locus YDR195W, strain ref2)?
**A.** The normalized growth was 1.17 [resistant] (active).

**Q.** And the normalized growth (locus YDR297W, strain sur2, stronger effect = lower value)?
**A.** Its normalized growth is 1.02.

**Q.** What about the normalized growth (locus YDR318W, strain mcm21, stronger effect = lower value) of the same compound?
**A.** Its normalized growth is 1.01.

**Q.** And the normalized growth (locus YDR334W, strain swr1, stronger effect = lower value)?
**A.** The normalized growth was 1.05.

**Q.** What about the normalized growth (locus YDR335W, strain msn5, stronger effect = lower value) of the same compound?
**A.** Its normalized growth is 1.06.

**Q.** What about the normalized growth (locus YDR388W, stronger effect = lower value) of the same compound?
**A.** Its normalized growth is 1.02.

**Q.** And the normalized growth (locus YDR392W, strain spt3, stronger effect = lower value)?
**A.** The normalized growth was 1.03.

**Q.** What about the normalized growth (locus YDR502C, strain sam2, stronger effect = lower value) of the same compound?
**A.** The normalized growth was 0.997.

**Q.** And the normalized growth (locus YEL003W, strain gim4, stronger effect = lower value)?
**A.** The normalized growth was 1.08.

**Q.** What about the normalized growth (locus YEL037C, strain rad23, stronger effect = lower value) of the same compound?
**A.** The normalized growth was 1.2 [resistant] (active).

**Q.** What about the normalized growth (locus YEL061C, strain CIN8 (second series), stronger effect = lower value) of the same compound?
**A.** The normalized growth was 1.08.

**Q.** What about the normalized growth (locus YER015W, strain faa2, stronger effect = lower value) of the same compound?
**A.** The normalized growth was 1.03.

**Q.** And the normalized growth (locus YER016W, strain bim1, stronger effect = lower value)?
**A.** Its normalized growth is 1.02.

**Q.** And the normalized growth (locus YER110C, stronger effect = lower value)?
**A.** Its normalized growth is 0.997.

**Q.** And the normalized growth (locus YER111C, strain swi4, stronger effect = lower value)?
**A.** The normalized growth was 1.28 [resistant] (active).

**Q.** What about the normalized growth (locus YER155C, strain BEM2 (second series), stronger effect = lower value) of the same compound?
**A.** Its normalized growth is 1.09.

**Q.** What about the normalized growth (locus YER155C, strain BEM2, stronger effect = lower value) of the same compound?
**A.** The normalized growth was 1.

**Q.** What about the normalized growth (locus YER167W, strain BCK2, stronger effect = lower value) of the same compound?
**A.** Its normalized growth is 1.02.

**Q.** And the normalized growth (locus YFR010W, strain ubp6, stronger effect = lower value)?
**A.** Its normalized growth is 1.06.

**Q.** What about the normalized growth (locus YGL078C, strain dbp3, stronger effect = lower value) of the same compound?
**A.** Its normalized growth is 1.02.

**Q.** What about the normalized growth (locus YGL086W, strain mad1, stronger effect = lower value) of the same compound?
**A.** Its normalized growth is 1.

**Q.** And the normalized growth (locus YGL167C, strain pmr1, stronger effect = lower value)?
**A.** Its normalized growth is 1.02.

**Q.** And the normalized growth (locus YGL173C, strain kem1, stronger effect = lower value)?
**A.** Its normalized growth is 1.02.

**Q.** And the normalized growth (locus YGL227W, strain vid30, stronger effect = lower value)?
**A.** The normalized growth was 1.03.

**Q.** What about the normalized growth (locus YGL240W, strain doc1, stronger effect = lower value) of the same compound?
**A.** Its normalized growth is 1.02.

**Q.** And the normalized growth (locus YGL248W, strain PDE1, stronger effect = lower value)?
**A.** The normalized growth was 1.06.

**Q.** What about the normalized growth (locus YGL253W, strain hxk2, stronger effect = lower value) of the same compound?
**A.** The normalized growth was 1.07.

**Q.** And the normalized growth (locus YGR135W, strain pre9, stronger effect = lower value)?
**A.** The normalized growth was 1.01.

**Q.** What about the normalized growth (locus YGR252W, strain gcn5, stronger effect = lower value) of the same compound?
**A.** Its normalized growth is 1.05.

**Q.** And the normalized growth (locus YHR013C, strain ard1, stronger effect = lower value)?
**A.** The normalized growth was 1.04.

**Q.** What about the normalized growth (locus YHR027C, strain rpn1, stronger effect = lower value) of the same compound?
**A.** The normalized growth was 1.03.

**Q.** What about the normalized growth (locus YHR030C, strain SLT2, stronger effect = lower value) of the same compound?
**A.** The normalized growth was 0.965.

**Q.** What about the normalized growth (locus YHR079C, strain IRE1 (second series), stronger effect = lower value) of the same compound?
**A.** Its normalized growth is 0.993.

**Q.** And the normalized growth (locus YHR079C, strain IRE1, stronger effect = lower value)?
**A.** Its normalized growth is 0.97.

**Q.** And the normalized growth (locus YHR094C, strain hxt1, stronger effect = lower value)?
**A.** Its normalized growth is 1.01.

**Q.** What about the normalized growth (locus YHR129C, strain ARP1, stronger effect = lower value) of the same compound?
**A.** Its normalized growth is 1.05.

**Q.** What about the normalized growth (locus YHR142W, strain chs7, stronger effect = lower value) of the same compound?
**A.** Its normalized growth is 1.18 [resistant] (active).

**Q.** What about the normalized growth (locus YIL066C, strain RNR3, stronger effect = lower value) of the same compound?
**A.** Its normalized growth is 1.03.

**Q.** What about the normalized growth (locus YIL073C, strain SPO22, stronger effect = lower value) of the same compound?
**A.** The normalized growth was 1.12.

**Q.** What about the normalized growth (locus YIL125W, strain kgd1, stronger effect = lower value) of the same compound?
**A.** The normalized growth was 0.999.

**Q.** What about the normalized growth (locus YIR030C, strain dcg1, stronger effect = lower value) of the same compound?
**A.** Its normalized growth is 1.

**Q.** And the normalized growth (locus YJL092W, strain hpr5, stronger effect = lower value)?
**A.** The normalized growth was 1.02.

**Q.** And the normalized growth (locus YJL095W, strain BCK1 (second series), stronger effect = lower value)?
**A.** Its normalized growth is 1.01.

**Q.** What about the normalized growth (locus YJL095W, strain BCK1, stronger effect = lower value) of the same compound?
**A.** The normalized growth was 1.06 and 0.993.

**Q.** And the normalized growth (locus YJL115W, strain asf1, stronger effect = lower value)?
**A.** Its normalized growth is 1.03.

**Q.** What about the normalized growth (locus YJL134W, strain LCB3, stronger effect = lower value) of the same compound?
**A.** The normalized growth was 1.02.

**Q.** And the normalized growth (locus YJL154C, strain vps35, stronger effect = lower value)?
**A.** Its normalized growth is 1.11 [resistant] (active).

**Q.** What about the normalized growth (locus YJL164C, strain tpk1, stronger effect = lower value) of the same compound?
**A.** Its normalized growth is 1.02.

**Q.** What about the normalized growth (locus YJL166W, strain qcr8, stronger effect = lower value) of the same compound?
**A.** The normalized growth was 1.02.

**Q.** And the normalized growth (locus YJL168C, strain set2, stronger effect = lower value)?
**A.** The normalized growth was 0.988.

**Q.** And the normalized growth (locus YJL187C, strain SWE1 (second series), stronger effect = lower value)?
**A.** Its normalized growth is 1.04.

**Q.** What about the normalized growth (locus YJL187C, strain SWE1, stronger effect = lower value) of the same compound?
**A.** The normalized growth was 1.01.

**Q.** What about the normalized growth (locus YJR043C, strain POL32, stronger effect = lower value) of the same compound?
**A.** Its normalized growth is 1.05.
